{
  "source": "PubChem BioAssay (NCATS)",
  "note": "Records with an inconclusive call do not appear. Entries that show only a call come without a potency. A number with no mark means an inactive call. The source made the active and inactive calls. Calls come from the whole dose curve; as a rule, active = well fitted inhibition curve with a large enough effect; inconclusive = small, poorly fitted or top-dose-only effect; inactive = no such curve, though single readings can be large or run the other way.",
  "data": [
    {"test_system": "Zika virus NS2B-NS3 protease (linked construct)", "test": "Primary screen NINDS Rhodamine qHTS for Zika virus inhibitors (AID 1347160); note: nearly all actives have a fitted effect of over 55% in size", "details": "purified NS2B-NS3 protease, Rhodamine110 substrate fluorescence; series mostly up to 57.1 µM", "outline": "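Kinetic fluorescence (Ex 480 nm, Em 540 nm) over 15 min with 1.5 microM Rhodamine110 peptide and 25 nM linked protease.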", "values": [
      {"smiles": "C=CC1(C)CC2=CCC3C(C)(C(=O)O)CCCC3(C)C2CC1OC(C)=O", "note": "(configuration not stated)", "Potency": "inactive"},
      {"smiles": "O=C(CCO[C@@H]1O[C@H](CO)[C@@H](O)[C@H](O)[C@H]1O)c1ccc(O)cc1", "Potency": "inactive"},
      {"smiles": "COc1cc(COC2OC(CO)C(O)C(O)C2O)cc(OC)c1O", "note": "(configuration not stated)", "Potency": "inactive"},
      {"smiles": "Clc1ccc2c(c1)C1=NCCN1c1c(-c3noc(C4CC4)n3)ncn1-2", "Potency": "inactive"},
      {"smiles": "COC(=O)C1=COC(O[C@@H]2O[C@H](CO)[C@@H](O)[C@H](O)[C@H]2O)/C(=C\\COC(=O)c2ccc(OC3OC(CO)C(O)C(O)C3O)c(OC)c2)C1CC(=O)OCCc1ccc(O)cc1", "note": "(some centres not stated)", "Potency": "inactive"},
      {"smiles": "C=C(C)C(C)C1OC23CC4(CO2)C(CCC2C5(C)CCC(OC6OCC(O)C(OC7OC(CO)C(O)C(OC8OCC(O)C(O)C8O)C7O)C6OC6OC(CO)C(O)C6O)C(C)(C)C5CCC24C)C3C(C)(O)C1OC(C)=O", "note": "(configuration not stated)", "Potency": "inactive"},
      {"smiles": "COC12CC3C(C(C)C1=CC(=O)O2)C(O)C(OC(C)=O)C1C(C)(C)C(OC(C)=O)CCC31C", "note": "(configuration not stated)", "Potency": "inactive"},
      {"smiles": "CC1=C2[C@@H]([C@H](C)CC[C@H]2/C=C(\\C)C(=O)O)[C@H](O)C1", "Potency": "inactive"},
      {"smiles": "CC1(C)CC[C@]2(C(=O)O)CC[C@]3(C)C(=CCC4[C@@]5(C)CC[C@H](O[C@@H]6O[C@H](C(=O)O)[C@@H](O)[C@H](O)[C@H]6O)C(C)(CO)C5CC[C@]43C)C2C1", "note": "(some centres not stated)", "Potency": "inactive"},
      {"smiles": "O=C1[C@H](O[C@@H]2O[C@H](CO)[C@@H](O)[C@H](O)[C@H]2O)Oc2ccccc2N1O", "Potency": "inactive"},
      {"smiles": "CC(=O)O[C@H]1CC[C@@]2(CI)C(=CC[C@@H]3[C@@H]2CC[C@]2(C)[C@@H]([C@H](C)CCCC(C)C)CC[C@@H]32)C1", "activity change, negative = inhibition": "7.05% [at 10.7 µM]"},
      {"smiles": "Cc1c(-c2ccnn2C)cc(C(=O)NCc2ccc(S(C)(=O)=O)cn2)c(=O)n1-c1cccc(C(F)(F)F)c1", "Potency": "inactive"}
    ]}
  ]
}
